Measurements published in PubChem BioAssay (NCATS).
Inconclusive results are not listed. A number with no mark means an inactive call. Calls of active or inactive are those of the source. Calls follow the shape of the dose curve; as a rule, active = well fitted inhibition curve with a large enough effect; inconclusive = small, poorly fitted or top-dose-only effect; inactive = flat fitted curve, though single readings scatter. Where a SMILES comes first, the peptide text is derived from it. Bridges are numbered along the chain shown (N, C = ends). [ ]: non-standard residue; d: D form. The star is where a group is joined. X1 = CCC(C)C(N)C1=NC(C(=O)*)CS1; dOrn = NCCC[C@@H](N)C(=O)O

Assay: P-glycoprotein substrates identified in KB-8-5-11 adenocarcinoma cell line, qHTS therapeutic library screen (AID 1346987); also: nearly all actives have a fitted effect of over 65% in size
Conditions: KB-8-5-11 (P-gp overexpressing) viability, CellTiter-Glo, 72 h; series mostly up to 44.5 µM; activity change, negative = cytotoxicity: at the top concentration
Outline: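 Human cervical adenocarcinoma KB-8-5-11 cells, selected in colchicine to over-express P-gp and assayed without it, were exposed for 72 h to titrated compounds. An ATP-based luminescent viability signal gave AC50.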
% is scaled to controls: 0 for no effect and ±100 for the full control effect.

Structure (SMILES)	activity change, negative = cytotoxicity	outcome	Potency
CC(=O)O[C@@H]1[C@H](O[C@@H]2OC[C@](O)(CO)[C@H]2O)[C@@H](O[C@@H]2O[C@@H](C)[C@H](O)[C@@H](O)[C@H]2O)[C@H](OC(=O)[C@]23CCC(C)(C)C[C@H]2C2=CCC4[C@@]5(C)C[C@H](O)[C@H](O[C@@H]6O[C@H](C(=O)O)[C@@H](O)[C@H](O)[C@H]6O)[C@@](C)(C(=O)O)C5CC[C@@]4(C)[C@]2(C)CC3)O[C@@H]1C (stereo partly drawn)	1.88% [at 9.29 µM]	–	–
O=C(C1CC1)N1CC[C@@H](Cc2n[nH]c(=O)n2-c2ccc(-c3ccc4occc4c3)cc2)C1	–	inactive [at 17.3 µM]	–
OC1COC(OCC2OC(OCCc3ccccc3)C(O)C(O)C2O)C(O)C1O (stereo not drawn)	1.01% [at 17.3 µM]	–	–
C=CC(C)(O)CC/C=C(\C)C(=O)OCC1OC(OC2CCC3(C)C(CCC4(C)C3CC=C3C5CC(C)(C)C(O)CC5(C(=O)O)CCC34C)C2(C)C)C(O)C(OC2OC(CO)C(O)C(OC3OC(CO)C(O)C(OC4OC(COC5OC(CO)C(O)C(O)C5O)C(O)C(O)C4O)C3O)C2O)C1O (stereo not drawn)	5.27% [at 9.29 µM]	–	–
COc1ccc(/C=C/C(=O)O[C@H]2[C@@H]3C=CO[C@@H](O[C@@H]4O[C@H](CO)[C@@H](O)[C@H](O)[C@H]4O)[C@@H]3[C@@]3(CO)O[C@@H]23)cc1O	5.83% [at 17.3 µM]	–	–
O=C1N(CC2CCCCN2)CCN1c1ccccc1 (stereo not drawn)	–	inactive	–
O=C1NC(=Nc2ccccc2F)S/C1=C\c1ccc(C(=O)O)cc1	–	inactive	–
CC(/C=C/C1(O)C(C)CC(O)CC1(C)C)OC1OC(CO)C(O)C(O)C1O (stereo not drawn)	0.557%	–	–
CC1(C)CC[C@]2(C(=O)O)CC[C@]3(C)C(=CCC4[C@@]5(C)C[C@H](O)[C@H](O[C@@H]6OC[C@H](O)[C@H](O)[C@H]6O)[C@@](C)(CO)C5CC[C@]43C)[C@@H]2C1 (stereo partly drawn)	–	inactive [at 17.3 µM]	–
C/C=C/C1=CC2=C(CO1)C(=O)[C@](C)(O)[C@H](OC(=O)c1c(O)cc(OC)c(O)c1C)C2	–	inactive [at 17.3 µM]	–
NCCCC[C@H](NC(=O)[C@@H]1Cc2ccccc2CN1C(=O)CCC(=O)c1ccccc1)C(=O)NCC(c1ccccc1)c1ccccc1	–	inactive	–
CN1C(=O)c2ccccc2-n2c(nc3ccccc3c2=O)/C1=C/c1ccccc1	-11.7%	–	–
CC(/C=C/C1(O)C(C)(C)CC(O)CC1(C)O)OC1OC(CO)C(O)C(O)C1O (stereo not drawn)	–	inactive [at 17.3 µM]	–
C[C@]12CC[C@@H]3c4ccc(O[C@@H]5O[C@H](C(=O)O)[C@@H](O)[C@H](O)[C@H]5O)cc4CC[C@H]3[C@@H]1CCC2=O	–	inactive	–
O=C(OCc1cccc(O)c1O[C@@H]1O[C@H](CO)[C@@H](O)[C@H](O)[C@H]1O)C1(O)C(=O)C2C=CC1C1C=CC(=O)C(O)(C(=O)OCc3cccc(O)c3O[C@@H]3O[C@H](CO)[C@@H](O)[C@H](O)[C@H]3O)C21 (stereo partly drawn)	–	inactive [at 9.29 µM]	–
C=CC1(C)C=C2C(=O)CC3C(C)(C)CCCC3(C(=O)O)C2(O)CC1 (stereo not drawn)	–	inactive	–
COc1ccc2c3c1O[C@H]1C[C@@H](O)C=C[C@@]31CCN(C)C2	0.471%	–	–
CCC(=O)NS(=O)(=O)c1ccc(-c2c(-c3ccccc3)noc2C)cc1	–	–	inactive
C/C1=C2N=C(/C=C3N=C(/C(C)=C4\[N-][C@@](C)([C@@H]5N=C1[C@](C)(CCC(=O)NCC(C)OP(=O)(O)O[C@H]1[C@@H](O)[C@@H](n6cnc7cc(C)c(C)cc76)O[C@@H]1CO)[C@H]5CC(N)=O)[C@@](C)(CC(N)=O)[C@@H]4CCC(N)=O)[C@@](C)(CC(N)=O)[C@@H]\3CCC(N)=O)C(C)(C)[C@@H]/2CCC(N)=O.CC(=O)O.[Co] (stereo partly drawn)	-18.5%	–	–
CCC(C)C(N)C1=NC(C(=O)N[C@@H](CC(C)C)C(=O)N[C@H](CCC(=O)O)C(=O)N[C@H](C(=O)N[C@H]2CCCCNC(=O)[C@H](CC(N)=O)NC(=O)[C@@H](CC(=O)O)NC(=O)[C@H](Cc3cnc[nH]3)NC(=O)[C@@H](Cc3ccccc3)NC(=O)[C@H]([C@@H](C)CC)NC(=O)[C@@H](CCCN)NC2=O)[C@@H](C)CC)CS1 (stereo partly drawn) (X1-L[dE]IK[dOrn]I[dF]H[dD]N; lactam 4-C)	–	–	inactive
CC(=O)OC1C=C(C(=O)O)C2(CO)CCC(C)C(C)(CCc3ccoc3)C2C1 (stereo not drawn)	–	inactive [at 17.3 µM]	–
C[C@H]1CN(C[C@H](Cc2ccccc2)C(=O)NCC(=O)O)CC[C@@]1(C)c1cccc(O)c1	–	inactive	–
COc1cccc(-n2nc(C(=O)O)cc2-c2ccc(C3CCCCC3)c(Cl)c2)c1	–	inactive	–
